# Measured values from PubChem BioAssay (NCATS).
# Several values for one entry are separate records, joined by “and”; a condition that tells them apart may be missing. Equal values may be shown once. Inconclusive results are not listed. Values without a mark were called inactive. Activity calls are given as the source filed them. The call rests on the fitted dose curve.
# How the values were obtained:
# [1] = target: Bile acid receptor (Homo sapiens) (UniProt Q96RI1); assay: qHTS assay for small molecule agonists of farnesoid X receptor signaling (AID 588527); settings: HEK293T FXR-UAS-bla, beta-lactamase ratio, 16 h; activation: stronger effect = higher value;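 further: series mostly up to about 77 µM; 0% = vehicle basal and 100% = reference agonist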
# How it was run: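 Read-out: beta-lactamase reporter fluorescence with CCF4 substrate in GeneBLAzer FXR-UAS-bla HEK293T cells, after 16 h compound exposure at 37 C. Response scaled between DMSO basal (0%) and chenodeoxycholic acid at 100 uM (100%).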
# [2] = target: Peroxisome proliferator-activated receptor delta (Homo sapiens) (UniProt Q03181); assay: qHTS assay for small molecule agonists of peroxisome proliferator-activated receptor delta signaling (AID 588534);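 further: 0% = DMSO basal wells and 100% = positive control agonist at 10 µM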
# How it was run: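 Titration series tested in agonist mode on beta-lactamase reporter cells; 18 hrs at 37 C after a 5 hr pre-incubation. Readout: CCF4 fluorescence, 2 hrs RT. Hill equation gives EC50 and maximal response.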
# Chain of Bile acid receptor (Homo sapiens) (Q96RI1 whole entry, looked up): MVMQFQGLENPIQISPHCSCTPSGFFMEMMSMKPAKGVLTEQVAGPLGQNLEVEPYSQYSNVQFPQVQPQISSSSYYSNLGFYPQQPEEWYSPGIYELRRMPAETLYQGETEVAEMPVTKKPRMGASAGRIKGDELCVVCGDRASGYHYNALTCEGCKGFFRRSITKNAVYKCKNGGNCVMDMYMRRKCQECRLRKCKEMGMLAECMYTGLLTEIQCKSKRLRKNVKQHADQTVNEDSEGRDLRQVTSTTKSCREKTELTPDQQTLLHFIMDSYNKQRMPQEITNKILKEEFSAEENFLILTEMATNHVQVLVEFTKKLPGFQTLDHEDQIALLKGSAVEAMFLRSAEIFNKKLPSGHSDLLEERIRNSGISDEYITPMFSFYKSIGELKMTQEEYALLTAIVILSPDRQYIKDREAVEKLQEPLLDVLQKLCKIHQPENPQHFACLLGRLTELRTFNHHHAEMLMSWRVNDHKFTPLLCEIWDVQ
# Chain of Peroxisome proliferator-activated receptor delta (Homo sapiens) (Q03181 whole entry, looked up): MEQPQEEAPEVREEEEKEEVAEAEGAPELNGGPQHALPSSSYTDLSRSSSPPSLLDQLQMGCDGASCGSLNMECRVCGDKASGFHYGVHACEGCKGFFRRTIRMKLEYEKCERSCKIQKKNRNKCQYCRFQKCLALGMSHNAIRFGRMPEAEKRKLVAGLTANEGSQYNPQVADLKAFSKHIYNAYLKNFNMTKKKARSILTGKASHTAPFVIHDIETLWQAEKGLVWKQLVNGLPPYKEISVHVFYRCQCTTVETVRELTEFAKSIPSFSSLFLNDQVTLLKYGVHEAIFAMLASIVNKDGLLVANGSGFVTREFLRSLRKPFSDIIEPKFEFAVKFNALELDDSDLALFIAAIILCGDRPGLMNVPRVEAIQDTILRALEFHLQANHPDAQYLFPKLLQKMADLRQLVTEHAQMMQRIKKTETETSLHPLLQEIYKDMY
SMILES,activation [1],outcome [2]
Cc1ccc(C)o1,1.14%,inactive
CC(C)Cc1c(C(=O)O)c(C(F)F)nc(C(F)(F)F)c1C1=NCCS1,0.784%,inactive
CC(C)CCCCCCc1ccc(O)cc1,6.07%,inactive
CCCCCCCCCCCCCCCCCC(=O)OC[C@@H](O)[C@H]1OC[C@H](O)[C@H]1O,5.18%,inactive
FB(F)F,0.812%,inactive
Nc1cccc([N+](=O)[O-])c1,-0.749%,inactive
CC(C)O,-0.657%,inactive
CCCCCCCN,-2.09%,inactive
COC(=O)CCSCCC(=O)OC,-4.49%,inactive
CSCCC=O,-2.56%,inactive
COC(=O)c1cccc(C)c1S(=O)(=O)NC(=O)Nc1nc(OCC(F)(F)F)nc(N(C)C)n1,-2.17%,inactive
O=S(c1ccc(Cl)cc1)c1cc(Cl)c(Cl)cc1Cl (centres undefined),0.155%,inactive
O=C(O)c1ccccc1Cl,1.39%,inactive
C1COC1,-2.57%,inactive
CNc1ccc(O)cc1,3.85%,inactive
O=C(O)C(c1ccc(Cl)cc1)c1ccc(Cl)cc1,-2.74%,inactive
Cc1ccc(C)c(O)c1,2.07%,inactive
CCC(C)OC(=O)N1CCCCC1CCO (centres undefined),1.43%,inactive
CCCCCCOCCOCCO,-1.2%,inactive
CC(=O)Nc1cccc(N)c1,-3.44%,inactive
c1ccc(B(c2ccccc2)c2ccccc2)cc1,2.92%,inactive
CC(N)CN (centres undefined),-2.35%,inactive
O=[N+]([O-])c1ccc2nc[nH]c2c1,-1.7%,inactive
N#CC1(O)CCCCC1,-2.07%,inactive

SMILES,activation [1],outcome [2]
COC(=O)C1CCC(C(=O)OC)CC1 (centres undefined),-4.06%,inactive
CCC1CO1 (centres undefined),-1.53%,inactive
CCO,-3.44%,inactive
Nc1cccc(O)c1,-1.81%,inactive
CCCCN(CCO)CCCC,-4.1%,inactive
Nc1ccccc1[N+](=O)[O-],-3.44%,inactive
CCCC(C)CO (centres undefined),1.08%,inactive
O=C(O)c1ccc(CO)o1,0.258%,inactive
Cc1ncc[nH]1,-1.48%,inactive
CCOc1ccc(NC(=O)OC(C)C)cc1OCC,-1.45%,inactive
Nc1c(N=Nc2ccc(S(=O)(=O)CCOS(=O)(=O)O)cc2)c(S(=O)(=O)O)cc2cc(S(=O)(=O)O)c(N=Nc3ccc(S(=O)(=O)CCOS(=O)(=O)O)cc3)c(O)c12,4.58%,inactive
CCCCCCCCCCCC[N+](C)(C)[O-],8.79%,inactive
Cc1cc(C(C)(C)CC(C)(C)C)ccc1OCCOCC[N+](C)(C)Cc1ccccc1,-0.746%,inactive
C=Cc1ccccc1Br,2.37%,inactive
Cc1c(C(=O)O)cccc1[N+](=O)[O-],-2.92%,inactive
CCCCCCCOC(=O)c1ccccc1C(=O)OCCCCCCC,-0.976%,inactive
CC(O)CC(C)O (centres undefined),-1.48%,inactive
CCCCC/C=C\C/C=C\CCCCCCCC(=O)O,-2.08% and -1.01%,inactive
FC(F)(F)c1cccc(Cl)c1,-1.67%,inactive
Nc1ccc(N=Nc2ccccc2)c(N)c1,-2.91%,inactive
Cc1cccc([N+](=O)[O-])c1C(=O)O,-1.22%,inactive
CC(C)OC(=O)c1ccccc1C(=O)OC(C)C,0.429%,inactive
CCCC/C=C\CCCCCCCCO,-5.44%,inactive
